Records with an inconclusive call do not appear. Calls of active or inactive are those of the source. Rule for the calls: active = hit-call score of the fitted dose curve at least 0.9, where 1 is the maximum; inconclusive = response in the unintended direction; inactive = score below 0.9.
Assay: CLD_ACTIN_24hr: CellzDirect (CLD) Gene Expression Assay for Baseline Control (Actin) at 24 hours (AID 2283670)
Procedure: CLD_24hr is a cell-based, multiplexed-readout assay that uses hepatocyte, a human liver primary cell, with measurements taken at 24 hours after chemical dosing in a 96-well plate.CLD_ACTIN_24hr is one of 16 assay component(s) measured or calculated from the CLD_24hr assay. It is designed to make measurements of mRNA induction, a form of inducible reporter, as detected with chemiluminescence signals by Quantitative Nuclease Protection Assay (qNPA) technology.Data from the assay component CLD_ACTIN_24hr was analyzed at the endpoint, CLD_ACTIN_24hr, in the positive analysis fitting direction relative to DMSO as the negative control and baseline of activity. Using a type of inducible reporter, gain-of-signal activity can be used to understand changes in the reporter gene as they relate to the gene ACTA1. Furthermore, this assay endpoint can be referred to as a secondary readout, because this assay has produced multiple assay endpoints where this one serves a background control function. To generalize the intended target to other relatable targets, this assay endpoint is annotated to the background measurement intended target family, where subfamily is baseline control.
Human hepatocyte cultures were treated daily for two consecutive days with fresh dosing solutions containing appropriate concentrations of the 320 ToxCast chemicals (chemical identities were blinded to CellzDirect and other ToxCast collaborators), vehicle control (0.2% DMSO), and positive control inducers as summarized in Table 1. Due to the large number of treatment groups and chemicals examined, the ToxCast chemicals were divided into two groups (spanning two independent cultures of hepatocytes from separate donor preparations (Hu778: ToxCast plates 1 and 2; Hu776: ToxCast plates 3 and 4). Each preparation of human hepatocyte cultures was treated with respective vehicle control, medium only control, set of six positive controls/reference chemicals for the five hepatic receptor pathways, and a subset of eight of the ToxCast chemicals (indoxacarb, pyrithiobac-sodium, norflurazon, cyhalofop-butyl, methomyl, thiram, acetochlor, and propiconazole). These replicate data, coupled with internal replicates designed within the blinded ToxCast chemical library, provided additional data to evaluate interindividual differences between hepatocyte preparations and their potential impact on chemical profiles.Cell morphology and integrity were evaluated using phase-contrast microscopy as an indicator of hepatocyte cell health (Tyson & Green, 1987). Cultures for each treatment group (i.e., media, vehicle [0.2% DMSO], positive control inducers [multiple concentrations], and the ToxCast chemicals [multiple concentrations]) were observed and cell morphology was assessed relative to vehicle control cultures at each harvest time point (0, 6, 24, or 48 h). […] Images were evaluated at the conclusion of the study to assess changes in cell integrity and account for the effects of chemical exposure on uncharacteristic changes in concentration-dependent gene expression profiles. The results from these determinations of apparent cytotoxicity were annotated (yes/no) alongside the corresponding qNPA data for reference.At the conclusion of each treatment period, hepatocyte cultures (96-well) were washed with 1 volume of HBSS, lysed by addition of 25 ul ArrayPlate lysis buffer (HTG, Tucson, AZ), and 70 ul/well of Denaturation Oil, denatured by incubation at 95C for 10 min, and frozen at approximately -70C until analysis by nuclease protection assay (qNPA) (Roberts et al., 2007). For qNPA analysis, cell lysates were thawed at 50C for approximately 30 min, qNPA probes were added, and samples were incubated at 95C for 10 min to begin the detection process by denaturing the target RNA, dissociating the duplexes and secondary structure hybridization. At the conclusion of the hybridization period, S1 nuclease reagent was added to each sample to digest all nonprotected nucleotides at 50C for 60-90 min. […]

Compound	outcome
CC1(c2ccc(Oc3ccccc3)cc2)OC(=O)N(Nc2ccccc2)C1=O (stereo unspecified)	inactive
O=C(O)COc1ccc(Cl)cc1Cl	inactive
CCS(=O)(=O)c1cccnc1S(=O)(=O)NC(=O)Nc1nc(OC)cc(OC)n1	inactive
[2H]C1([2H])[n+]2ccccc2-c2cccc[n+]2C1([2H])[2H]	inactive
COP(=O)(OC)OC=C(Cl)Cl	inactive
CNC(=O)Oc1cccc(N=CN(C)C)c1	inactive
CC[C@H](C)[C@H]1O[C@]2(C=C[C@@H]1C)C[C@@H]1C[C@@H](C/C=C(\C)[C@@H](O[C@H]3C[C@H](OC)[C@@H](O[C@H]4C[C@H](OC)[C@@H](O)[C@H](C)O4)[C@H](C)O3)[C@@H](C)/C=C/C=C3\CO[C@@H]4[C@H](O)C(C)=C[C@@H](C(=O)O1)[C@]34O)O2 (tested in a mixture with another compound)	inactive
Cc1[nH]c(=O)n(C(C)(C)C)c(=O)c1Cl	inactive
COC(=O)c1ccccc1S(=O)(=O)NC(=O)N(C)c1nc(C)nc(OC)n1	inactive
COC(=O)c1ccccc1S(=O)(=O)NC(=O)Nc1nc(C)nc(OC)n1	inactive
O=[N+]([O-])c1c(Cl)c(Cl)c(Cl)c(Cl)c1Cl	inactive
CNC(=O)CSP(=S)(OC)OC	inactive
O=C(NC(=O)c1c(F)cccc1F)Nc1ccc(OC(F)(F)C(F)OC(F)(F)F)c(Cl)c1 (stereo unspecified)	inactive
CN1CSC(=S)N(C)C1	inactive
CCOc1nc(NC)nc(NC(=O)NS(=O)(=O)c2ccccc2C(=O)OC)n1	inactive
O=[N+]([O-])/N=C1\NCCN1Cc1ccc(Cl)nc1	inactive
N#CN	inactive
CNC(=O)Oc1ccccc1OC(C)C	inactive
Oc1cc(Cl)ccc1Oc1ccc(Cl)cc1Cl	inactive
Cc1cc(C)nc(NC(=O)NS(=O)(=O)c2ccccc2C(=O)OC2COC2)n1	inactive
O=S1OCC2C(CO1)C1(Cl)C(Cl)=C(Cl)C2(Cl)C1(Cl)Cl (stereo unspecified)	inactive
O=C1c2ccccc2C(=O)N1SC(Cl)(Cl)Cl	inactive
CC(C)N(C(=O)COc1nnc(C(F)(F)F)s1)c1ccc(F)cc1	inactive
COc1cc(OC)nc(NC(=O)NS(=O)(=O)c2cc(NC=O)ccc2C(=O)N(C)C)n1	inactive
Oc1ccc(Cl)cc1Cc1ccccc1	inactive
O=C(O)CCCOc1ccc(Cl)cc1Cl	inactive
